FBPA Giardia inh: blocks Giardia fructose-bisphosphate aldolase activity | A8B2U2 | AID 2451 | actives 0.71% (n = 290,000) | purified Giardia FBPA | Potency, µM (doses to about 59.6 µM), inactives show at the highest dose activity, negative = inhibition, hits mostly inhibitors; also: potency is read from the fitted curve at half-maximal effect; nearly all actives have a fitted effect of over 55% in size
Target sequence (A8B2U2 whole entry, looked up): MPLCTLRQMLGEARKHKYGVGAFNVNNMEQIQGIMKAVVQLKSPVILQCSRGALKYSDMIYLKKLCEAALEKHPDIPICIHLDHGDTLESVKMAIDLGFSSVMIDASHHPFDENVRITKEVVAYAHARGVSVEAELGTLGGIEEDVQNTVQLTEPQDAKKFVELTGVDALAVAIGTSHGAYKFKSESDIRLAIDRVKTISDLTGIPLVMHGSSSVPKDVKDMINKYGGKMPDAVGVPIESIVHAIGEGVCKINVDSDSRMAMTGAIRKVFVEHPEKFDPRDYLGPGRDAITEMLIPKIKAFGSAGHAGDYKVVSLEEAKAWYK
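40 nM FBPA preincubated 10 min at RT with compound (up to 57.5 uM final), then substrate plus GAPDH/TPI/NAD/arsenate coupling and diaphorase/resazurin added. Fluorescence read after 20 min at RT, 525/598 nm.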
Pf growth 48h: inhibits P. falciparum growth in the first generation, 48 h. P. falciparum luciferase growth in erythrocytes, 48 h. Potency, µM (titrated, usually from 28.7 µM), for the others: at the top dose activity change, negative = inhibition, most hits filed as inhibitors. actives 5.9% (n = 310,000); also: potency is read from the fitted curve at half-maximal effect
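Here the parasites carry a stable luciferase gene and grow inside erythrocytes in Albumax-based RPMI medium with compound for one erythrocytic cycle. Activity is scored as loss of luminescent signal.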
Pf growth 96h: P. falciparum growth inhibition at 96 hours. actives 6.9% (n = 320,000). Potency, µM (titrated, usually from 28.7 µM), for inactives: at the highest dose activity change, negative = inhibition, usual class: inhibitors. P. falciparum luciferase reporter growth, 96 h; also: potency is read from the fitted curve at half-maximal effect
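Plates of compound plus infected erythrocytes (2% hematocrit, 0.05% parasitemia final) incubate 96 hours, 37 C, 5% CO2. Detection reagent added; reduced luminescence from the parasites' luciferase reporter flags inhibition.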
HCMV inh: inhibitors of human cytomegalovirus | activity change, negative = inhibition, % at 57.5 µM | actives 4.5% (n = 410,000) | HFF cells, HCMV-luciferase reporter, 72 h; hits give low values; in the data active = activity change below about -60%; inconclusive = no clear call, values can overlap the other calls; inactive = above about -39%
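Screen run at 2 compound doses on HFFs infected with reporter HCMV, MOI 1 PFU/cell. Luciferase activity from cell lysates at 72 h post infection gave inhibition relative to buffer-only and Salinomycin wells.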
Sm TGR inh: inhibitors of Schistosoma mansoni thioredoxin glutathione reductase. actives 3% (n = 360,000). purified TGR, DTNB reduction, TNB absorbance 405 nm. AID 485364. Potency, µM (titrated, usually from 114 µM), inactives show top-dose activity change, negative = inhibition, most hits filed as inhibitors; also: potency is read from the fitted curve at half-maximal effect; nearly all actives have a fitted effect of over 60% in size
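TGR 20 nM + NADPH 100 uM (dispensed conc.), cpd preinc 15 min RT; start with NADPH (500 uM addition) then DTNB (15 mM addition). Kinetic TNB absorbance, 405 nm filter. Four-parameter Hill fit across titration.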
Starred values were filed as active, the others as inactive; ? = inconclusive; . = not tested or not shown; [ ] = dose if it differs, or a comment. Hits are enriched below; roughly 14% of the tested compounds scored in any of these assays. Unless noted, calls follow the shape of the dose curve; as a rule, active = well fitted curve in the direction sought with a large enough effect; inconclusive = small, poorly fitted or top-dose-only effect, or another doubt; inactive = no such curve, though single readings can be large; an effect the other way counts as inactive or inconclusive. % is scaled to controls: 0 for no effect and ±100 for the full control effect.

SMILES | FBPA Giardia inh | Pf growth 48h | Pf growth 96h | HCMV inh | Sm TGR inh
COc1cc(CC(=O)Nc2cccc(C(F)(F)F)c2)cc(OC)c1OC | 13% | ? | -24% | -71* | 2%
O=C(c1c[nH]c(C(=O)C(Cl)(Cl)Cl)c1)c1c(F)cccc1F | 2% | -5%[0.00184 µM] | ? | -80* | 5%
CCCC(=O)NC(c1ccco1)c1cc(Cl)c2cccnc2c1O (centres undefined) | ? | 12µM* | . | -98* | -23%
CC(C)c1c(O)ccc2c1CC[C@H]1C(C)(C)CCC[C@]21C | . | . | . | 13 | .
CN(C)CCCNC(=O)/C(=C\c1ccc(-c2cccc([N+](=O)[O-])c2)o1)NC(=O)c1ccccc1 | -13% | ? | 11% | -66* | .
Cc1ccc(NC(=O)NCCc2c(C)nn(C)c2C)cc1Cl | . | . | . | 18 | 1%
FC(F)Sc1ccc(-n2c(-c3ccc(Cl)cc3)c[n+]3c2CCC3)cc1 | 4% | ? | ? | -25 | 22%
Cc1ccc(NC(=O)CCc2ccc(C)o2)c(C)c1 | . | 3% | 46% | 0 | -9%
O=C(NCc1ccc(Cl)s1)c1cc(COc2c(F)cccc2F)on1 | -1% | 36% | ? | -19 | 0%
O=C(C1=C(O)C(=O)N(CCCN2CCOCC2)C1c1ccncc1)c1cc2ccccc2o1 (centres undefined) | 5% | 22% | ? | . | 45µM*
CCOC(=O)N1CCc2c(sc(NCc3ccc(N(CC)CC)cc3)c2C(=O)Nc2cc(OC)ccc2OC)C1 | . | . | . | -4 | -19%
C=CCN(c1ccccc1)S(=O)(=O)c1cccc(C(=O)NCC(c2ccc(OC)cc2)N2CCCCC2)c1 (centres undefined) | . | 10µM* | ? | -14 | 0%
CCOC(=O)c1cc(-c2ccccc2)sc1NC(=O)CN1C(=O)c2ccccc2C1=O | . | . | . | -11 | .
CCOC(=O)CC(=O)Nc1cc(Cl)ccc1O | 3% | 15% | 12µM* | -12 | 3%
CCOc1ccc(NC(=O)CSc2nccn(-c3ccc4c(c3)OCCO4)c2=O)cc1 | . | ? | ? | -21 | -12%
CC(C)=CCc1c(O)cc2oc3c(CC=C(C)C)c(O)c(O)c(CC=C(C)C)c3c(=O)c2c1O | ? | 13µM* | 4% | -101* | -16%
Cc1cc2ccccn2c1C(=O)c1cccc([N+](=O)[O-])c1 | -12% | -3% | 16% | ? | 7%
Cc1ccc(/C=C/C(=O)NCc2ccco2)o1 | -6% | -7% | -21% | -20 | 13µM*
Cn1c(NCc2ccc3occc3c2)nc2cc(-c3cccc(C(F)(F)F)c3)sc2c1=O | . | . | . | -15 | .
O=C(CN1C(=O)COc2ccc(S(=O)(=O)N3CCCCCC3)cc21)Nc1cccc(Cl)c1 | . | . | . | -72* | 0%
CS(=O)(=O)Cc1cccc(C(=O)NC2CCSc3ccccc32)c1 (centres undefined) | -8% | 6% | 75% | -29 | 10%
CN(Cc1cnn(C)c1)Cc1nc(C(c2ccccc2)c2ccccc2)no1 | 0% | ? | 44% | -19 | -15%
CC(=O)n1cc([C@@H]2C=C(C(=O)N3CCN(Cc4ccc5c(c4)OCO5)CC3)O[C@H](OCCCCO)C2)c2ccccc21 | -1% | ? | 12µM* | -35 | -6%
Cc1c(NC(=O)c2ccc(C(=O)Nc3c(C)n(C)n(-c4ccccc4)c3=O)cc2)c(=O)n(-c2ccccc2)n1C | 7% | 33% | -3% | 19 | 7%
O=[N+]([O-])c1cc(C2Nc3cccc4cccc(c34)N2)ccc1Cl | -24% | 2.9µM* | -12% | -18 | -26%
SMILES | FBPA Giardia inh | Pf growth 48h | Pf growth 96h | HCMV inh | Sm TGR inh
CCCCNC(=O)c1c(N)[nH]c(C(=O)c2ccccc2)c1-c1ccc(Cl)cc1 | . | . | . | -14 | .
CCNS(=O)(=O)c1ccc2c(c1)NCC2 | 0% | 11% | -1% | 25 | -1%
Cc1cc(C)cc(N(CCC#N)C(=O)COC(=O)c2ccccc2SCC(=O)N2CCCC2)c1 | . | ? | 12µM* | 44 | -9%
COc1ccc(-c2cn3nc(N4CCC(C(=O)NCc5cccc(Cl)c5)CC4)sc3n2)cc1 | . | . | . | 0 | -4%
CCN(CC(=O)Nc1c(C(=O)OC)[nH]c2ccc(Cl)cc12)c1ccc2c(c1)OCO2 | -20% | 13µM* | ? | -20 | 0%
CCOC(=O)c1[nH]c2ccccc2c1NC(=O)c1ccc(Br)cc1 | . | . | . | -18 | -5%
CS(=O)(=O)c1ccc(Cl)c(NC(=O)CN2C(=O)C3CCCCC3C2=O)c1 (centres undefined) | . | 6% | 52% | -15 | 6%
O=C(Nc1ccc(SC(F)F)cc1)C1=COCCO1 | 0% | 141% | 1.7µM* | -30 | -11%
COc1cccc(C2C(C(=O)c3cc4cccc(OC)c4o3)=C(O)C(=O)N2c2cc(C)on2)c1OC (centres undefined) | 23% | ? | 42% | -26 | -24%
Cc1ccc(NC(=O)N2CCC(NC(=O)c3cccc(C)c3)CC2)cc1 | 6% | ? | 10µM* | 10 | ?
CC1=C(C(=O)OCc2ccccc2)C(c2ccc3ccccc3c2)NC(=O)N1CCCCCC(=O)O (centres undefined) | 1% | ? | 10µM* | -7 | -11%
COc1cc(CNc2cc(C)ccc2C)cc(OC)c1OC | -8% | 5.2µM* | ? | -7 | 0%
Cc1ccc(NC(=O)Cn2nc(-c3ccco3)ccc2=O)cc1Cl | -3% | 30% | ? | 42 | 6.3µM*
CC(C)OC(=O)c1ccc(NC(=O)c2ccccc2)cc1 | -1% | ? | ? | -14 | -16%
CC(Sc1nnc(COc2ccc(Cl)cc2)n1Cc1ccco1)C(=O)N1CCNC1=O (centres undefined) | . | ? | 8.3µM* | ? | -22%
CC(=O)c1cccc(NC(=O)c2sc(-n3nc(C)c(Cc4ccc5c(c4)OCO5)c3C)nc2C)c1 | . | . | . | 15 | 5%
Cc1ccc(C)c(C(=O)COC(=O)c2n[nH]c3ccccc23)c1 | . | . | . | -61* | .
C=C(C)COc1ccc(-c2[nH]ncc2Oc2ccccc2OCC)c(O)c1 | -21% | 1.3µM* | 1.2µM* | -17 | 0%
COc1ccc2c(c1)C1(C)CC(C)(C)N2C(=O)N1c1ccccc1 (centres undefined) | ? | ? | 10µM* | -21 | -15%
C=C(C)C1(O)OC(=O)C=C1OC (centres undefined) | 0% | ? | ? | -17 | 6.3µM*
Cc1cc(C)cc(NC(=S)N2CCN(S(=O)(=O)c3ccccc3)CC2)c1 | . | ? | 3.7µM* | ? | -13%
O=P(O)(O)CCP(=O)(c1ccccc1)c1ccccc1 | 3% | -12% | 1.7µM* | 18 | 8%
CCOC(=O)N1CCN(C(=O)C2CCCN(Cc3nc(-c4ccc(Cl)cc4)oc3C)C2)CC1 (centres undefined) | 4% | . | 10µM* | ? | 0%
Cc1cccc(-c2cc(C(=O)Nc3ccncc3)c3ccccc3n2)c1 | 9% | 1µM* | 2.3µM* | -7 | -10%
CCCn1cc(SCC(=O)NCc2ccco2)c2ccccc21 | -2% | 2.1µM* | 6.6µM* | -6 | ?
S=C(NCCSCc1ccc(Cl)cc1Cl)Nc1ccccc1 | -1% | ? | ? | -62* | -5%
CCc1ccc(-c2nc(CN3CCCC(C(=O)N4CCN(c5cc(Cl)ccc5C)CC4)C3)c(C)o2)cc1 (centres undefined) | . | . | . | -86* | -9%
COc1ccc(-c2noc(N3CCC(C(=O)N4CCN(c5ccccc5OC)CC4)CC3)n2)cc1 | . | . | . | -77* | 0%

Assay outcomes deposited in PubChem by National Center for Advancing Translational Sciences (NCATS).
